Compounds with a hit are over-represented: about 4.2% of the library has one in this group of screens.
NALP3 yeast inh: inhibitors of NALP3 inflammasome in yeast; Yeast reconstituted NLRP3/ASC/caspase-1, beta-gal luminescence, 24 h; inhibition, % at 10 µM; 330,000 tested, 0.39% active; AID 2825;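 active means inhibition of 50% or more; inactive means inhibition below 50%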
NALP1 yeast inh: NALP1 inhibition | S. cerevisiae NALP1/ASC/caspase-1 growth, X-gal OD620, 72 h | inhibition, % at 10 µM | 280,000 tested, 0.61% active | AID 2071; in the data active means inhibition mostly above about 24%, no sharp cut-off; inactive means mostly below about 32%
tim10-1 inh: tim10-1 yeast growth inhibition; S. cerevisiae tim10-1 ts strain growth, BacTiter-Glo, 24 h; inhibition, % at 20 µM; 330,000 tested, 2.2% active;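 active means inhibition of at least 40%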;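 further: mutant grown at 25 °C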
tim23-1 inh: inhibits growth of tim23-1 mutant yeast. inhibition, % at 20 µM. 330,000 tested, 1.3% active. AID 463212. S. cerevisiae tim23-1 growth, BacTiter-Glo luminescence, 24 h;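 active means growth inhibition of the mutant yeast at or above 50%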;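 further: temperature-sensitive mutant grown at 25 °C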
TIM10 inh: inhibits growth of TIM10 yeast strain | S. cerevisiae TIM10 strain growth, BacTiter-Glo luminescence, 24 h | inhibition, % at 10 µM | 330,000 tested, 1.4% active | AID 463195;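 active means inhibition of 40% or more at the single tested concentration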;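 further: wild-type TIM10 isogenic control strain grown at permissive 25 °C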
V-ATPase pHluor: yeast V-ATPase proton transport regulation by pHLuorin; S. cerevisiae, pHLuorin cytosolic pH fluorescence; response, % at 10 µM; 350,000 tested, 0.37% active; AID 504577; in the data active means response mostly above about 7.3%, no sharp cut-off; inactive means mostly below about 5.4%; further: actives read high
tim10-1 confirm: tim10-1 yeast growth inhibition, confirmed | shares compounds with tim10-1 inh | S. cerevisiae tim10-1 ts strain growth, BacTiter-Glo, 24 h | inhibition, % at 20 µM | 7,400 tested, 56% active | AID 463213;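 active means inhibition of yeast growth at or above a set limit in either of two repeat tests at 20 µM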;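 further: tim10-1 mutant grown at permissive 25 °C to find synthetic lethal compounds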
Large screens that a line does not name were inactive (follow-up assays come after a bar, where shown).

CCc1ccc(OCC(=O)Nc2ccc(S(=O)(=O)N3CCOCC3)cc2)cc1	none (no result: NALP1 yeast inh) | tim10-1 confirm 33.2
CCc1ccc(-c2ccc3nnc(SC)n3n2)cc1	tim10-1 inh 56 | tim10-1 confirm inactive
N#CC(CC(=O)c1ccc(F)cc1)c1ccc2c(c1)OCO2 (centres undefined)	tim10-1 inh 41 | tim10-1 confirm 31
CCC(=NCc1ccccc1)c1c(C(F)(F)F)[nH]n(-c2nc3ccccc3s2)c1=O	tim10-1 inh 46 | tim10-1 confirm 35
O=C1CN(c2nc(-c3cccnc3)nc3sc4c(c23)CCCC4)CCN1	tim10-1 inh 42 | tim10-1 confirm inactive
CCc1ccc(-n2c(C)nc3cc(C(=O)NCc4cccnc4)ccc32)cc1	none
COc1cc(/C=C2/SC(=S)N(Cc3ccccc3)C2=O)ccc1O	none
O=c1c(N=Nc2ccc(O)cc2)c(-c2ccccc2)[nH]n1-c1ccc([N+](=O)[O-])cc1	none
CC(=O)Nc1ccc2c(c1)nc1n2CCOC1	none
O=c1cc(-c2ccccc2)[nH]n1-c1ccc([N+](=O)[O-])cc1	tim10-1 inh 43 | tim10-1 confirm inactive
Cc1c(C(=O)N2CCN(Cc3ccc4c(c3)OCO4)CC2)sc2ncnc(N3CCN(c4ccccc4)CC3)c12	tim10-1 inh 47.9 | tim10-1 confirm inactive
O=[N+]([O-])c1ccc(NN=Cc2ccccc2)nc1	none (no result: NALP3 yeast inh, NALP1 yeast inh, tim10-1 inh, tim23-1 inh, TIM10 inh)
Cc1cc(NS(=O)(=O)c2ccccc2)c([N+](=O)[O-])cc1C	tim10-1 inh 41 | tim10-1 confirm inactive
CC(=C/c1ccc(C(C)C)cc1)/C=N/NC(=O)Cn1nnnc1N	none
Cc1ccc(CN2CCSc3ccc(C(=O)NCC4CCCO4)cc32)cc1 (centres undefined)	tim10-1 inh 41 | tim10-1 confirm inactive
N/C(=N\OC(=O)CCCOc1ccccc1)c1ccc([N+](=O)[O-])cc1	tim10-1 inh 55 | tim10-1 confirm 42
COc1ccc(-c2nc(SCc3ccccc3)n(S(C)(=O)=O)n2)cc1	none
Cc1nnc(SCc2cc(=O)oc3ccc4ccccc4c23)n1Cc1ccccc1	tim10-1 inh 46 | tim10-1 confirm inactive
O=S(=O)(c1ccc(Oc2ccc(S(=O)(=O)N(CCO)CCO)cc2)cc1)N(CCO)CCO	none
Cc1nc(NCc2cccnc2)c2c3c(sc2n1)CCCC3	tim10-1 inh 45 | tim10-1 confirm inactive
C(=N\N1CCOCC1)/c1cn(-c2ccccc2)nc1-c1ccccc1	tim10-1 inh 48.9 | tim10-1 confirm 39.8
COc1ccc2oc(=O)c(-c3csc(Nc4cccc(O)c4)n3)cc2c1	tim10-1 inh 45 | tim10-1 confirm 37
CCN=c1scc(-c2ccc3c(c2)NC(=O)CO3)n1N=C1CCCC1	none
Cc1ccc(-c2csc(=S)n2CC(=O)OCC(=O)NCc2ccco2)cc1	tim10-1 inh 41 | tim10-1 confirm inactive
Cc1cccc(CN2C(=O)/C(=C\c3ccc(C(=O)NCCN4CCOCC4)cc3)Sc3ccccc32)c1	tim10-1 inh 42 | tim10-1 confirm inactive
Cc1ccccc1C(=O)Oc1cc(N)n(S(=O)(=O)c2ccccc2)n1	tim10-1 inh 48.1 | tim10-1 confirm inactive
COc1ccccc1OCCn1cc(C=O)c2ccccc21	none
O=C(O)C(Oc1ccc2c(c1)oc(=O)c1ccccc12)c1ccccc1 (centres undefined)	none
COC(=O)c1c(NC(=O)CSc2ccccc2N)sc(C)c1C	tim10-1 inh 46 | tim10-1 confirm 36
COc1ccc(/C=N/NC(=O)COc2ccccc2-c2ccccc2)cc1	tim10-1 inh 45 | tim10-1 confirm inactive
COc1ccc(NC(=O)CC2SC(=N)N(c3ccccc3)C2=O)c(OC)c1 (centres undefined)	none
O=C(N=Nc1ccc(NOC(=O)c2ccccc2Br)cc1)c1ccccc1O	tim10-1 inh 50 (no result: V-ATPase pHluor) | tim10-1 confirm 37
O=C(NC(=S)N1CCCCCC1)c1ccc(Cl)cc1Cl	tim10-1 inh 47.8 | tim10-1 confirm 30.5
Cc1ccc(-c2nc3cnccn3c2Nc2c(C)cccc2C)o1	tim10-1 inh 60 | tim10-1 confirm 55
C/C(=N/O)c1no[n+]([O-])c1/C(C)=N\O	none
N#Cc1ccccc1Cn1c(=O)n(C2CCCC2)c(=O)c2ccccc21	tim10-1 inh 46 | tim10-1 confirm 38
c1ccc(CCNc2ccc3c(c2)Cc2ccccc2-3)nc1	none (no result: NALP3 yeast inh, NALP1 yeast inh, tim10-1 inh, tim23-1 inh, TIM10 inh)
CC(C)(C)C(=O)N1CCN(c2ccc(NC(=O)c3ccc([N+](=O)[O-])o3)cc2)CC1	none
COc1cc(Br)ccc1C1CC(=O)C(C)C(c2ccc(Br)cc2OC)N1 (centres undefined)	tim10-1 inh 52.6 | tim10-1 confirm inactive
CCOc1ccc(NC(=S)N2CCN(C/C=C/c3ccccc3)CC2)cc1	none
COc1cc(C2NC(=O)NC(C)=C2C(=O)OC2CCCCC2)cc(Cl)c1O (centres undefined)	none
COc1ccc(Oc2cn[nH]c2-c2ccc(O)cc2O)cc1	none
COc1ccccc1CNC(=O)c1oc2ccc(S(=O)(=O)N3CCOCC3)cc2c1C	none
CCC1CCCCN1C(=O)CSc1nnc(CNC(=O)COc2ccc(Cl)cc2)o1 (centres undefined)	tim10-1 inh 40 | tim10-1 confirm inactive
CCOC(=O)Cn1cnc2c(cnn2-c2ccc(OC)cc2)c1=O	none
Cn1c(N)c(C(=O)COC(=O)C2CCC(C(C)(C)C)CC2)c(=O)n(C)c1=O (centres undefined)	tim10-1 inh 42.3 | tim10-1 confirm inactive
COc1ccc(CN(C)C(=O)COC(=O)c2cc([N+](=O)[O-])ccc2N2CCCC2)c(OC)c1OC	none (no result: NALP1 yeast inh)
CN(C)CCC(=O)C(Cc1ccccc1)c1ccccc1 (centres undefined)	tim10-1 inh 45.1 (no result: NALP1 yeast inh) | tim10-1 confirm 45.0
CN(C(=O)COC(=O)CCc1c[nH]c2ccccc12)c1ccccc1	tim10-1 inh 43 (no result: NALP1 yeast inh) | tim10-1 confirm inactive
Cc1cccc(C2Nc3cccc4cccc(c34)N2)c1	tim10-1 inh 41 | tim10-1 confirm inactive
CC(Oc1ccc(Cl)cc1Cl)C(=O)Nc1ccc(S(=O)(=O)Nc2cnc3ccccc3n2)cc1 (centres undefined)	tim10-1 inh 42 (no result: V-ATPase pHluor) | tim10-1 confirm inactive
CCOC(=O)CSc1nc(C2CC2)nc2ccccc12	tim10-1 inh 40 | tim10-1 confirm inactive
O=S(=O)(c1ccc(Cl)nc1)N1CCN(c2ncccn2)CC1	none
CCc1c(C)c(C#N)c2nc3ccccc3n2c1NCCCN(C)C	none (no result: NALP3 yeast inh, NALP1 yeast inh, tim10-1 inh, tim23-1 inh, TIM10 inh)
O=C(NNC(=S)NCc1ccco1)c1cccs1	none
O=C(NCCO)c1cccc(Nc2nc(-c3ccccc3)c3cc(Cl)ccc3n2)c1	tim10-1 inh 45 | tim10-1 confirm inactive
CCCCNc1cc(NC(C)=O)cc2cc(OC)c(OC)cc12	tim10-1 inh 43.7 | tim10-1 confirm inactive
Cc1cc(=O)oc2cc(OCC(=O)NC3CCN(Cc4ccccc4)CC3)c(Cl)cc12	none
COc1ccc(/C=C/C(=O)c2nc3ccccc3n2CC(=O)c2ccc(OC)cc2)cc1	tim10-1 inh 41 | tim10-1 confirm 37

High-throughput results (PubChem BioAssay)
